VHR inh color: VHR1 phosphatase inhibitors, primary screen, biochemical, colorimetric, HTS; Dual specificity protein phosphatase 3 (Homo sapiens), P51452; recombinant VHR phosphatase, colorimetric substrate read-out; inhibition, % at 20 µM; actives 0.7% (n = 50,000); in the data active means inhibition above about 60%
Target sequence (P51452 whole entry, looked up): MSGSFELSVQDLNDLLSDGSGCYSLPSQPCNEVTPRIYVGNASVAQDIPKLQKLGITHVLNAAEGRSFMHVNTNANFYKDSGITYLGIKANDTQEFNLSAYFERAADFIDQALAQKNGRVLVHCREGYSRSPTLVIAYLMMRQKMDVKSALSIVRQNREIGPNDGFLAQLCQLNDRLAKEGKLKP
Large screens that a line does not name were inactive. The full list was thinned out, with hits kept by preference.

CCC1=NN2C(=N)/C(=C/c3ccc(-c4ccc(F)c(Cl)c4)o3)C(=O)N=C2S1	none
C(=NN1CCN(c2ccccn2)CC1)c1ccc(OCc2ccccc2)cc1	none
O=C1NC(=O)N(c2ccc(Cl)cc2)C(=O)/C1=C\c1ccc(N2CCCC2)cc1	VHR inh color 70.5
CCN1C(=O)/C(=C\c2cc(Cl)ccc2OCc2ccccc2)SC1=S	VHR inh color 105
Cc1[nH]c2ccccc2c1/C=C/c1nc2ccccc2c(=O)n1C	none
NC1=NC(=O)/C(=C\c2ccc(-c3ccc([N+](=O)[O-])cc3)o2)S1	VHR inh color 77
O=C1c2cccc3c4ccccc4n(c23)C(=O)C1(O)O	VHR inh color 90
C(=N\n1cnnc1)/c1ccc(OCCOc2ccc(C3CCCCC3)cc2)cc1	VHR inh color 106
Cc1cc2nc(-c3cc(NC(=O)c4ccc(Br)o4)ccc3Cl)oc2cc1C	none
COCCCNC(=O)/C(=C/c1cccc([N+](=O)[O-])c1)NC(=O)c1ccc(OC)cc1	none
CCOc1cc(C2C(C(=O)OCC3CCCO3)=C(C)NC3=C2C(=O)CCC3)cc([N+](=O)[O-])c1O (stereo not given)	none
CCOC(=O)CCc1cc(C(=O)OCC)c(CCC(=O)OCC)cc1C(=O)OCC	none
Cc1ccc(/C=C2/SC(=S)N(CCC(=O)O)C2=O)o1	none
NN1C(=O)/C(=C\c2ccc([N+](=O)[O-])cc2)SC1=S	none
O=S(=O)(N/N=C/c1cccc(Cl)c1)c1ccc(Cl)cc1	none
COc1cc(C(=O)N2c3ccccc3-c3c(ssc3=S)C2(C)C)cc(OC)c1OC	none
CN(C)c1ccc(/C=C2\N=C(c3cc4ccccc4oc3=O)OC2=O)cc1	none
CCN1C(=O)/C(=C\c2cc(Cl)c(OCc3ccccc3)c(OC)c2)SC1=S	none
CNC(=S)N(CCc1ccc(OC)c(OC)c1)C1CC(=O)N(c2ccccc2)C1=O (stereo not given)	none
O=C(Nc1cccc2ccccc12)C1C2CCC3C(CCC21)C3(Cl)Cl (stereo not given)	none
CCOc1cc(/C=C2/N=C(c3ccc(NC(C)=O)cc3)OC2=O)ccc1OCc1ccccc1	VHR inh color 86
CC1=C(C(=O)OCc2ccccc2)C(c2ccc(F)c(Br)c2)CC(=O)N1 (stereo not given)	none
CC1(C)Cc2ccccc2C(/C(=N\O)C(=O)c2ccccc2)=N1	none
CCOc1cc(C=C2C(=O)NC(=O)NC2=O)ccc1OCc1ccccc1	none
Cc1ccc(C)n1-c1cc(C(=O)O)ccc1Cl	VHR inh color 83
N#C/C(=C\c1ccc(-c2ccc3c(c2)COC3=O)o1)C(N)=O	none
Cn1c(O)c(/C=C2/C=CC=N2)c(=O)n(-c2ccccc2)c1=S	VHR inh color 69.1
N/C(=N\OC(=O)c1ccc(Cl)c([N+](=O)[O-])c1)c1ccccc1Cl	none
CCC1=NN2C(=N)/C(=C/c3ccc(-c4ccccc4[N+](=O)[O-])o3)C(=O)N=C2S1	none
O=C1NC(=Nc2ccc(F)cc2)S/C1=C/c1ccccc1F	none
N#CC(C#N)=C1C(Cl)=C(Cl)c2ccccc21	VHR inh color 66
CC1=C(C#N)c2nc(N)c(C#N)c(C)c2/C1=C/c1ccc(-c2ccc(C(=O)O)c(Cl)c2)o1	VHR inh color 92
CCC1=NN2C(=N)/C(=C/c3ccc(-c4cccc([N+](=O)[O-])c4)o3)C(=O)N=C2S1	none
COc1cc(/C=C2/C(=N)N3N=C(C(C)C)SC3=NC2=O)cc(Cl)c1OCCOc1ccccc1	none
O=C1NC(=O)N(c2ccc(Cl)cc2)C(=O)/C1=C/c1ccc(F)cc1	none
COc1ccc(CN2CCN(C(=O)c3cccc(Cl)c3)CC2)cc1Br	none
CC(=O)N1CCN(c2ccc(NC(=O)/C=C/c3ccccc3)cc2)CC1	none
Cc1ccc(C2/C(=C(\O)c3ccccc3)C(=O)C(=O)N2CCCC(=O)O)cc1 (stereo not given)	none
Cc1cc(C)cc(-n2c(O)c(/C=C3\C=Nc4ccccc43)c(=O)[nH]c2=O)c1	none
Nc1c(C(=O)NCc2cccnc2)sc(=S)n1-c1ccccc1	VHR inh color 91.4
Cc1ccc2nc(-c3cccc(NC(=S)NC(=O)c4ccco4)c3)oc2c1	none
CSc1ccc(C2CC(=O)Nc3c2cc(Br)c2ccccc32)cc1 (stereo not given)	none
C1=C=CC(OCCOc2ccc(/C=N/n3cnnc3)cc2)=CC=1	none
COc1ccccc1NC(=O)C1CCC(=O)N1 (stereo not given)	none
COc1cccc(C(=O)N2CCN(Cc3ccccc3Cl)CC2)c1	none
NC12CC3CC(C1)CC(CC(=O)O)(C3)C2	none
CCC(CO)Nc1nc2c(c(=O)n(C)c(=O)n2C)n1C (stereo not given)	none
COc1ccc2c(c1)N(C(=O)CN1C(=O)c3ccccc3C1=O)C(C)(C)c1ssc(=S)c1-2	none
Cc1cccc(N2C(=O)/C(=C/c3ccc4c(c3)OCO4)SC2=S)c1C	none
CCC1=NN2C(=N)/C(=C/c3ccc(-c4ccc(C)c(Cl)c4)o3)C(=O)N=C2S1	none
Cc1n[nH]c(C)c1CCC(=O)N/N=C/c1c(Cl)cccc1Cl	none
O=C(Nc1ccc(Cl)cc1)Nc1nnc(/C=C/c2ccccc2Cl)s1	none
COc1c(Cl)cc(Cl)cc1/C=C/c1cc(C(F)(F)F)[nH]c(=O)n1	none
O=C1NC(=S)/C(=C\c2ccc(-c3ccc([N+](=O)[O-])cc3)o2)S1	VHR inh color 99.5
NC1=NC(=O)/C(=C\c2ccc(-c3ccccc3Cl)o2)S1	none
C=CCN1C(=O)/C(=C\c2ccc(-c3ccc([N+](=O)[O-])cc3)o2)C(=O)NC1=S	VHR inh color 62.0
CN1C(=O)NC(=O)/C(=C/c2ccc(I)o2)C1=O	none
CCCCn1c(O)c(C2=c3ccccc3=NC2=O)sc1=S	none
O=C(/C=C/c1ccco1)Nc1ccc(NC(=O)c2ccco2)cc1	none
CCC(C(=O)Nc1ccc(Cl)c([N+](=O)[O-])c1)c1ccccc1 (stereo not given)	none
CSc1nc(-c2ccccc2)nc2[nH]c(-c3ccccc3)cc(=O)c12	none
CC1(C)c2ssc(=S)c2-c2ccccc2N1C(=O)CN1CCCCC1	VHR inh color 97.9
CCC1=NN2C(=N)/C(=C/c3ccc(OCc4ccc(Br)cc4)c(OC)c3)C(=O)N=C2S1	none
CCOc1cc(/C=C(\C#N)C(=O)c2ccccc2)ccc1O	none
CC(=O)Nc1ccc(NC(=S)Nc2ccccc2)cc1	none
O=C1NC(=S)N/C1=C/c1ccc(-c2cccc(Cl)c2Cl)o1	none
Cc1cccc(C(=O)Nc2cc(C(N)=O)cc(C(N)=O)c2)c1	none
COc1cccc(OCCOc2ccc(/C=N/n3cnnc3)cc2)c1	VHR inh color 110
CSc1ccc(C2Nc3ccccc3NC3=C2C(=O)CC(c2ccc4c(c2)OCO4)C3)cc1 (stereo not given)	none
Cc1cccc(OCCCCN2CCCC2)c1C	none
Cc1ccc(C(C)C)c(OCCOc2ccc(/C=N/n3cnnc3)cc2)c1	none
CCN(CC)S(=O)(=O)c1ccc(NC(=S)Nc2ccccc2)cc1	none
O=c1[nH]c(/C=C/c2ccc(N3CCOCC3)c([N+](=O)[O-])c2)c([N+](=O)[O-])c(=O)[nH]1	VHR inh color 80
O=C1/C(=C/c2ccc(Cl)cc2)SC(=S)N1CCc1ccccc1	none
CSc1ccc(S(=O)(=O)N(CC(=O)Nc2cccc(Cl)c2Cl)c2ccc(C)cc2)cc1	none
Cc1cc(-c2ccccc2)c2ccc(O)cc2n1	none
Cc1ccsc1/C=C1\SC(=S)N(CC(C)C)C1=O	none
C=CCN1C(=O)/C(=C\c2ccc(-c3ccc(Br)cc3)o2)C(=O)NC1=S	none
COc1ccccc1/C=C1\SC(=S)N(NC(=O)c2ccccc2O)C1=O	none
CC1=C(C#N)c2nc(N)c(C#N)c(C)c2/C1=C\c1ccc(-c2cccc(Cl)c2)o1	none
COc1ccc(OC)c(NC(=S)Nc2ccc(F)cc2)c1	none

Source: PubChem
